# Test results taken from publication PMC5540273 (PLoS ONE, 2017).
# Read-outs that look alike come from different tables or passages of the source.
# Columns and labels:
# GRK2 = tested on: T1, GRK2; settings: concentration: 1 μM, replicates: in singlicate; n = 1
# T1 construct: gene ADRBK1
# GRK3 = tested on: T2, GRK3; settings: concentration: 1 μM, replicates: in singlicate; n = 1
# T2 construct: gene ADRBK2
# GRK4 = settings: concentration: 1 μM, replicates: in singlicate; n = 1
# GRK7 = settings: concentration: 1 μM, replicates: in singlicate; n = 1
# GSK3A = settings: concentration: 1 μM, replicates: in singlicate; n = 1
# GSK3B = settings: n = 1
# HASPIN = tested on: T3, HASPIN; settings: concentration: 1 μM, replicates: in singlicate; n = 1
# T3 construct: gene GSG2
# HCK = settings: concentration: 1 μM, replicates: in singlicate; n = 1
# HIPK1 = settings: concentration: 1 μM, replicates: in singlicate; n = 1
# HIPK2 = settings: concentration: 1 μM, replicates: in singlicate; n = 1
# HIPK3 = settings: concentration: 1 μM, replicates: in singlicate; n = 1
# HIPK4 = settings: concentration: 1 μM, replicates: in singlicate; n = 1
# HPK1 = settings: concentration: 1 μM, replicates: in singlicate; n = 1
# HUNK = settings: concentration: 1 μM, replicates: in singlicate; n = 1
# ICK = settings: concentration: 1 μM, replicates: in singlicate; n = 1
# IGF1R = settings: concentration: 1 μM, replicates: in singlicate; n = 1
# IKK-alpha = tested on: T4, IKK-alpha; settings: concentration: 1 μM, replicates: in singlicate; n = 1
# T4 construct: gene CHUK
# IKK-beta = tested on: T5, IKK-beta; settings: concentration: 1 μM, replicates: in singlicate; n = 1
# T5 construct: gene IKBKB
# IKK-epsilon = tested on: T6, IKK-epsilon; settings: concentration: 1 μM, replicates: in singlicate; n = 1
# T6 construct: gene IKBKE
# INSRR = settings: concentration: 1 μM, replicates: in singlicate; n = 1
# [1] = concentration: 1 μM, replicates: in singlicate
# 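Note: KINOMEscan kinase panel screen.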
structure (smiles),measurement,setting,value
Nc1ncnc2c1ncn2-c1cccc(F)c1 [SKF-97560],%Inh,GRK2,61%
same,%Inh,GRK3,40%
same,%Inh,GRK4,0%
same,%Inh,GRK7,4%
same,%Inh,GSK3A,18%
same,%Inh,GSK3B; [1],13%
same,%Inh,HASPIN,45%
same,%Inh,HCK,0%
same,%Inh,HIPK1,12%
same,%Inh,HIPK2,16%
same,%Inh,HIPK3,14%
same,%Inh,HIPK4,6%
same,%Inh,HPK1,23%
same,%Inh,HUNK,10%
same,%Inh,ICK,6%
same,%Inh,IGF1R,1%
same,%Inh,IKK-alpha,13%
same,%Inh,IKK-beta,19%
same,%Inh,IKK-epsilon,23%
same,%Inh,INSRR,0%
CN(C)c1cc(-c2ccc3c(N)n[nH]c3c2)nc(N)n1 [GSK2219329],%Inh,GRK2,0%
same,%Inh,GRK3,0%
same,%Inh,GRK4,0%
same,%Inh,GRK7,0%
same,%Inh,GSK3A,0%
same,%Inh,GSK3B; [1],5%
same,%Inh,HASPIN,0%
same,%Inh,HCK,0%
same,%Inh,HIPK1,0%
same,%Inh,HIPK2,0%
same,%Inh,HIPK3,17%
same,%Inh,HIPK4,0%
same,%Inh,HPK1,26%
same,%Inh,HUNK,2%
same,%Inh,ICK,4%
same,%Inh,IGF1R,14%
same,%Inh,IKK-alpha,0%
same,%Inh,IKK-beta,0%
same,%Inh,IKK-epsilon,40%
same,%Inh,INSRR,0%
Cc1nn2c(=O)cc(N3CCOCC3)nc2n1Cc1cccc(Cl)c1Cl [GSK2342769],%Inh,GRK2,0%
same,%Inh,GRK3,83%
same,%Inh,GRK4,2%
same,%Inh,GRK7,0%
same,%Inh,GSK3A,10%
same,%Inh,GSK3B; [1],13%
same,%Inh,HASPIN,8%
same,%Inh,HCK,0%
same,%Inh,HIPK1,0%
same,%Inh,HIPK2,0%
same,%Inh,HIPK3,38%
same,%Inh,HIPK4,0%
same,%Inh,HPK1,32%
same,%Inh,HUNK,0%
same,%Inh,ICK,2%
same,%Inh,IGF1R,5%
same,%Inh,IKK-alpha,19%
same,%Inh,IKK-beta,18%
same,%Inh,IKK-epsilon,5%
same,%Inh,INSRR,0%
COc1ccc(-c2cc3c(C)nc(N)nc3n([C@H]3CC[C@H](O)CC3)c2=O)cn1,%Inh,GRK2,0%
same,%Inh,GRK3,14%
same,%Inh,GRK4,0%
same,%Inh,GRK7,1%
same,%Inh,GSK3A,0%
same,%Inh,GSK3B; [1],0%
same,%Inh,HASPIN,0%
same,%Inh,HCK,0%
same,%Inh,HIPK1,0%
same,%Inh,HIPK2,0%
same,%Inh,HIPK3,0%
same,%Inh,HIPK4,0%
same,%Inh,HPK1,0%
same,%Inh,HUNK,0%
same,%Inh,ICK,0%
same,%Inh,IGF1R,0%
same,%Inh,IKK-alpha,0%
same,%Inh,IKK-beta,0%
same,%Inh,IKK-epsilon,0%
same,%Inh,INSRR,0%
CCC(=O)c1c(-c2ccccc2)c2cc(Cl)ccc2c(=O)n1Cc1cc(C(=O)NC2CC2)n(C)n1,%Inh,GRK2,0%
same,%Inh,GRK3,23%
same,%Inh,GRK4,0%
same,%Inh,GRK7,12%
same,%Inh,GSK3A,0%
same,%Inh,GSK3B; [1],13%
same,%Inh,HASPIN,25%
same,%Inh,HCK,22%
same,%Inh,HIPK1,0%
same,%Inh,HIPK2,8%
same,%Inh,HIPK3,2%
same,%Inh,HIPK4,1%
same,%Inh,HPK1,0%
same,%Inh,HUNK,0%
same,%Inh,ICK,4%
same,%Inh,IGF1R,0%
same,%Inh,IKK-alpha,5%
same,%Inh,IKK-beta,10%
same,%Inh,IKK-epsilon,0%
same,%Inh,INSRR,0%
CCC(=O)c1c(-c2ccccc2)c2cc(Cl)ccc2c(=O)n1Cc1cc(S(C)(=O)=O)n(CCC(C)(C)O)n1,%Inh,GRK2,0%
same,%Inh,GRK3,0%
same,%Inh,GRK4,0%
same,%Inh,GRK7,29%
same,%Inh,GSK3A,0%
same,%Inh,GSK3B; [1],0%
same,%Inh,HASPIN,43%
same,%Inh,HCK,10%
same,%Inh,HIPK1,33%
same,%Inh,HIPK2,29%
same,%Inh,HIPK3,0%
same,%Inh,HIPK4,3%
same,%Inh,HPK1,17%
same,%Inh,HUNK,0%
same,%Inh,ICK,0%
same,%Inh,IGF1R,4%
same,%Inh,IKK-alpha,0%
same,%Inh,IKK-beta,3%
same,%Inh,IKK-epsilon,30%
same,%Inh,INSRR,10%
O=C1NC(=O)C(c2ccccc2)=C1Nc1cccc(O)c1 [SB-390534],%Inh,GRK2,0%
same,%Inh,GRK3,0%
same,%Inh,GRK4,3%
same,%Inh,GRK7,0%
same,%Inh,GSK3A,30%
same,%Inh,GSK3B; 1 µM,20%
same,%Inh,HASPIN,6%
same,%Inh,HCK,6%
same,%Inh,HIPK1,8%
same,%Inh,HIPK2,18%
same,%Inh,HIPK3,8%
same,%Inh,HIPK4,2%
same,%Inh,HPK1,9%
same,%Inh,HUNK,29%
same,%Inh,ICK,10%
same,%Inh,IGF1R,0%
same,%Inh,IKK-alpha,0%
same,%Inh,IKK-beta,0%
same,%Inh,IKK-epsilon,0%
same,%Inh,INSRR,15%
CCCC(=O)Nc1n[nH]c2ncc(-c3cccc4ccccc34)cc12 [SB-642057],%Inh,GRK2,0%
same,%Inh,GRK3,0%
same,%Inh,GRK4,0%
same,%Inh,GRK7,0%
same,%Inh,GSK3A,87%
same,%Inh,GSK3B; 1 µM,33%
same,%Inh,HASPIN,0%
same,%Inh,HCK,1%
same,%Inh,HIPK1,0%
same,%Inh,HIPK2,0%
same,%Inh,HIPK3,11%
same,%Inh,HIPK4,26%
same,%Inh,HPK1,31%
same,%Inh,HUNK,30%
same,%Inh,ICK,45%
same,%Inh,IGF1R,16%
same,%Inh,IKK-alpha,9%
same,%Inh,IKK-beta,30%
same,%Inh,IKK-epsilon,27%
same,%Inh,INSRR,0%
O=C(NCc1cccs1)c1cc(C(=O)c2c(Cl)cccc2Cl)c[nH]1 [GW823670],%Inh,GRK2,16%
same,%Inh,GRK3,25%
same,%Inh,GRK4,8%
same,%Inh,GRK7,0%
same,%Inh,GSK3A,0%
same,%Inh,GSK3B; [1],0%
same,%Inh,HASPIN,0%
same,%Inh,HCK,25%
same,%Inh,HIPK1,17%
same,%Inh,HIPK2,0%
same,%Inh,HIPK3,0%
same,%Inh,HIPK4,0%
same,%Inh,HPK1,37%
same,%Inh,HUNK,31%
same,%Inh,ICK,0%
same,%Inh,IGF1R,1%
same,%Inh,IKK-alpha,0%
same,%Inh,IKK-beta,0%
same,%Inh,IKK-epsilon,3%
same,%Inh,INSRR,0%
CCC(=O)c1c(-c2ccccc2)c2cc(Cl)ccc2c(=O)n1Cc1cc(S(C)(=O)=O)n(CC(N)=O)n1,%Inh,GRK2,0%
same,%Inh,GRK3,0%
same,%Inh,GRK4,0%
same,%Inh,GRK7,0%
same,%Inh,GSK3A,6%
same,%Inh,GSK3B; [1],0%
same,%Inh,HASPIN,0%
same,%Inh,HCK,24%
same,%Inh,HIPK1,29%
same,%Inh,HIPK2,0%
same,%Inh,HIPK3,0%
same,%Inh,HIPK4,0%
same,%Inh,HPK1,0%
same,%Inh,HUNK,0%
same,%Inh,ICK,0%
same,%Inh,IGF1R,0%
same,%Inh,IKK-alpha,0%
same,%Inh,IKK-beta,0%
same,%Inh,IKK-epsilon,0%
same,%Inh,INSRR,0%
OCCCNc1nccc(-c2c(-c3cccc(C(F)(F)F)c3)nn3cc(C(F)(F)F)ccc23)n1 [GW630813],%Inh,GRK2,0%
same,%Inh,GRK3,37%
same,%Inh,GRK4,0%
same,%Inh,GRK7,0%
same,%Inh,GSK3A,0%
same,%Inh,GSK3B; [1],2%
same,%Inh,HASPIN,21%
same,%Inh,HCK,0%
same,%Inh,HIPK1,0%
same,%Inh,HIPK2,0%
same,%Inh,HIPK3,0%
same,%Inh,HIPK4,0%
same,%Inh,HPK1,27%
same,%Inh,HUNK,9%
same,%Inh,ICK,0%
same,%Inh,IGF1R,8%
same,%Inh,IKK-alpha,0%
same,%Inh,IKK-beta,0%
same,%Inh,IKK-epsilon,14%
same,%Inh,INSRR,0%
CN1C(=O)C(Nc2ccccc2)=C(c2ccccc2)C1=O [SB-300079],%Inh,GRK2,0%
same,%Inh,GRK3,0%
same,%Inh,GRK4,0%
same,%Inh,GRK7,0%
same,%Inh,GSK3A,9%
same,%Inh,GSK3B; [1],3%
same,%Inh,HASPIN,15%
same,%Inh,HCK,13%
same,%Inh,HIPK1,28%
same,%Inh,HIPK2,9%
same,%Inh,HIPK3,0%
same,%Inh,HIPK4,0%
same,%Inh,HPK1,0%
same,%Inh,HUNK,67%
same,%Inh,ICK,0%
same,%Inh,IGF1R,0%
same,%Inh,IKK-alpha,11%
same,%Inh,IKK-beta,0%
same,%Inh,IKK-epsilon,0%
same,%Inh,INSRR,0%
COc1cc(OC)cc(-c2cc3cnc(N)nc3nc2NC(=O)NC(C)(C)C)c1,%Inh,GRK2,0%
same,%Inh,GRK3,0%
same,%Inh,GRK4,13%
same,%Inh,GRK7,9%
same,%Inh,GSK3A,0%
same,%Inh,GSK3B; [1],0%
same,%Inh,HASPIN,0%
same,%Inh,HCK,0%
same,%Inh,HIPK1,15%
same,%Inh,HIPK2,0%
same,%Inh,HIPK3,0%
same,%Inh,HIPK4,0%
same,%Inh,HPK1,0%
same,%Inh,HUNK,0%
same,%Inh,ICK,0%
same,%Inh,IGF1R,0%
same,%Inh,IKK-alpha,7%
same,%Inh,IKK-beta,9%
same,%Inh,IKK-epsilon,7%
same,%Inh,INSRR,0%
O=C(Nc1n[nH]c2nc(-c3ccccc3)c(Br)cc12)C1CC1 [SB-708998],%Inh,GRK2,12%
same,%Inh,GRK3,0%
same,%Inh,GRK4,14%
same,%Inh,GRK7,0%
same,%Inh,GSK3A,90.3%
same,%Inh,GSK3B; 1 µM,15%
same,%Inh,HASPIN,0%
same,%Inh,HCK,0%
same,%Inh,HIPK1,0%
same,%Inh,HIPK2,0%
same,%Inh,HIPK3,0%
same,%Inh,HIPK4,6%
same,%Inh,HPK1,20%
same,%Inh,HUNK,0%
same,%Inh,ICK,0%
same,%Inh,IGF1R,1%
same,%Inh,IKK-alpha,0%
same,%Inh,IKK-beta,5%
same,%Inh,IKK-epsilon,2%
same,%Inh,INSRR,9%
COc1cc(Nc2ccnc3ccc(C(F)(F)F)cc23)cc(OC)c1OC [GW577382],%Inh,GRK2,0%
same,%Inh,GRK3,25%
same,%Inh,GRK4,0%
same,%Inh,GRK7,0%
same,%Inh,GSK3A,0%
same,%Inh,GSK3B; [1],3%
same,%Inh,HASPIN,29%
same,%Inh,HCK,38%
same,%Inh,HIPK1,5%
same,%Inh,HIPK2,0%
same,%Inh,HIPK3,18%
same,%Inh,HIPK4,0%
same,%Inh,HPK1,31%
same,%Inh,HUNK,30%
same,%Inh,ICK,0%
same,%Inh,IGF1R,0%
same,%Inh,IKK-alpha,21%
same,%Inh,IKK-beta,3%
same,%Inh,IKK-epsilon,0%
same,%Inh,INSRR,4%
